From paper PMC4336329 (PLoS ONE, 2015)
In all, about 310,000 compounds went through this assay and about 14,000 (4.5%) showed an effect of 50% or more. The effect is printed as a negative number. This excerpt belongs to a sample that is enriched for strong results.

target: human ether-à-go-go-related gene (hERG) potassium channel (human, UniProt Q12809); assay: primary screen, population patch clamp on CHO cells stably expressing hERG; higher = less effect of the substance
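Further: peak tail current of the secondary pulse compared with the same well before compound.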

Chain of human ether-à-go-go-related gene (hERG) potassium channel (Q12809 whole entry, looked up): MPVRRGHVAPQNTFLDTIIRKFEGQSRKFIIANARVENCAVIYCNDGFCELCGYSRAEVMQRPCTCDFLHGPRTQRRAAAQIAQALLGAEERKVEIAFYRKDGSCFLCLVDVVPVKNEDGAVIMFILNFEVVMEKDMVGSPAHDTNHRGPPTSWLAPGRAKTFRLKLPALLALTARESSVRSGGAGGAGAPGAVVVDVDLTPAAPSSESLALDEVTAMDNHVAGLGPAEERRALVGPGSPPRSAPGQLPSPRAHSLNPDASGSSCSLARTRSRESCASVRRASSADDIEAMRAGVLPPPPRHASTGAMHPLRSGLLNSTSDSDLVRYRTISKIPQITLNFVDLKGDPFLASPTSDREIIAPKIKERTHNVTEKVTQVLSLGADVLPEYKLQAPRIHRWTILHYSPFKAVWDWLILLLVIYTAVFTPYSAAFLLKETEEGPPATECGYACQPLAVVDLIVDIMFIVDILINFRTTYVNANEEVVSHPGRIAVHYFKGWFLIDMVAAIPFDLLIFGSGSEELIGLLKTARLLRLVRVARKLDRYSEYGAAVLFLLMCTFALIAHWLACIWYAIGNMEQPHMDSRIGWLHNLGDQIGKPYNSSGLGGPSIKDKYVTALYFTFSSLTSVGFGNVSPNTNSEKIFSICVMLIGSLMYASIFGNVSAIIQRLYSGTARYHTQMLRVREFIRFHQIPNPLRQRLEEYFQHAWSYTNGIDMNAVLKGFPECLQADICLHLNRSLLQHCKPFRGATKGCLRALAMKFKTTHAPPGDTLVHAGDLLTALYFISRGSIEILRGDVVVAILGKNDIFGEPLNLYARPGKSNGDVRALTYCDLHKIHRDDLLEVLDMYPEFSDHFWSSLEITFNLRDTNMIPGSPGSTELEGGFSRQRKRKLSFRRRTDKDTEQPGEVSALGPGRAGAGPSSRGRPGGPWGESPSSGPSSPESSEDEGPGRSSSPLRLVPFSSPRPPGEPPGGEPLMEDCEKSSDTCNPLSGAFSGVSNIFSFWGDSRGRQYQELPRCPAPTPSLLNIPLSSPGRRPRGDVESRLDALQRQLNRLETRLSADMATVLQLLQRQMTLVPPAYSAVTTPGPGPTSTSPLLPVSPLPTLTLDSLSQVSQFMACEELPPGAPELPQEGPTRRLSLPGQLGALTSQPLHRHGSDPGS

Structure (SMILES) | hERG current change (%, negative = inhibition) at 10uM
OCCC1CN(Cc2cnn(-c3ccccc3Cl)c2)CCN1Cc1ccsc1 (stereo not drawn) | -11.7%
CC(=O)NCCc1nc2cc(NC(=O)COc3cccc(C)c3)ccc2n1C | 6.53%
O=S(=O)(c1ccc(Cl)cc1)N1CCCN(c2nc3ccc(Cl)cc3s2)CC1 | 11.8%
CCN(CC)c1ccc(S(=O)(=O)N2CCCCC2)cc1NC(=O)C1CCC1 | -15.3%
O=C(NC1CCC(=O)N(CCOc2ccccc2)CC1)OCc1ccccc1 (stereo not drawn) | -30.2%
CC(C)N1CC(O)=C(c2ccccc2)C1=N | -0.355%
NNC(=O)c1ccc(Oc2cc(Cl)cc(Cl)c2)o1 | 1.1%
Cc1ccc(-n2nc3c(=O)n(CCCC(=O)NCCN4CCN(C)CC4)nc(C)c3c2C)cc1 | 16.8%
COc1ccc(Cl)cc1NC(=O)CN(C)C(=O)c1cccc(-n2cnnn2)c1 | -53.6%
CC(=O)N1CCN(C2=Nc3cccc4cccc2c34)CC1 | -46%
CCCCn1c(=N)c(S(=O)(=O)c2ccc(Br)cc2)cc2c(=O)n3cccc(C)c3nc21 | 13%
CCC(c1nnnn1Cc1ccc(F)cc1)N1CCN(C)CC1 (stereo not drawn) | -1.38%
CC1(C)C(=O)N(c2ccccc2Cl)C(=O)c2ccccc21 | -18.2%
Cc1sc2nc(CN3CCCC3)nc(NCc3ccncc3)c2c1C | -69.1%
C/C(=N\N=C1\NC(=O)CC(C(=O)O)S1)c1ccc(F)cc1 (stereo not drawn) | 0.193%
COc1cccc(NS(=O)(=O)c2ccc3c(c2)n(C)c(=O)c(=O)n3C)c1 | -6.59%
Cc1ccc(NC(=O)[C@H](NC(=O)[C@@H]2Cc3ccccc3CN2)c2ccccc2)cc1 | -64.1%
CCn1ccnc1CN1CCCC(C(=O)c2cc(C)c(OC)c(C)c2)C1 (stereo not drawn) | -23.2%
COc1ccccc1NS(=O)(=O)c1ccc(C)c(NC(=O)C2CCCO2)c1 (stereo not drawn) | 4.4%
c1ccc2sc(C3CCN(Cc4nnnn4Cc4ccc5c(c4)OCO5)CC3)nc2c1 | -8.73%
O=C(CSc1nc(-c2ccccc2F)nc2nc[nH]c12)Nc1c(Cl)cc(Cl)cc1Cl | -6.09%
C=CCNc1ncnc2c1cnn2-c1ccc(C)cc1C | 3.76%
C=CCn1c(SCC(=O)Nc2cc(C)c(Cl)cc2OC)nnc1-c1ccco1 | -23.6%
CNC(=O)CN1C(=O)c2cccc3cccc1c23 | 10.3%
